Drawing on PubChem BioAssay, this text covers z-score and composite z-score for 13 compounds.

Calls of active or inactive are those of the source.

Test [1] is described as follows: optical density shifts of acrAB sulA E. coli – strain DRC41, OD650, 48 h, E. coli filamentation inducer project, primary screen (AID 1152).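 Further: E. coli MC1000 strain DRC41 lacking acrAB efflux pump and sulA.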 The conditions noted are these: higher = more signal, called active from +8 up or from −8 down.
The nature of test [2]: probe aLefty1 binding on compound microarray – biochemical, small-molecule microarray, 635/667 nm fluorescence, primary screen (AID 1153).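 Further: score merges spot fluorescence with signal-to-noise ratio from the scanned slide images.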 The conditions noted are these: higher = more signal.
The nature of test [3]: plasmodial surface anion channel blockers, osmotic lysis – cell-based, P. falciparum Indochina, OD700, 1 h, primary screen (AID 1154). The conditions noted are these: P. falciparum Indochina infected RBC osmotic lysis, higher = more signal, called active from +8 up or from −8 down.
The nature of test [4]: plasmodial surface anion channel blockers, osmotic lysis – cell-based, P. falciparum Indochina, OD700, 2 h, primary screen (AID 1155).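 Further: lysis reports solute entry through the parasite surface anion channel PSAC.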 The conditions noted are these: P. falciparum Indochina infected erythrocytes, higher = more signal, called active from +8 up or from −8 down.
Test [5] is described as follows: changes in parasitized red cell lysis, either direction – P. falciparum Indochina, OD700, 3 h, PSAC antagonist project, primary screen (AID 1156). The conditions noted are these: P. falciparum-infected erythrocytes, osmotic lysis, higher = more signal, called active from +8 up or from −8 down.
A short description of test [6]: plasmodial surface anion channel blockers, osmotic lysis – cell-based, P. falciparum Indochina, OD700, 18 h, primary screen (AID 1157). As to conditions: P. falciparum Indochina infected erythrocytes, osmotic lysis OD700, 18 h; higher = more signal, called active from +8 up or from −8 down.
A short description of test [7]: S6 kinase pathway phospho-S6 level changes – cell-based, A549, cytoblot, luminescence, serum-stimulated, primary screen (AID 1158).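 Further: serum-stimulated A549 lung adenocarcinoma cells; signal is phosphorylated S6 detected by cytoblot immunostaining with HRP secondary.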 As to conditions: 5 h, higher = more signal.
Test [8] concerns the target NADPH oxidase 2 (Homo sapiens) (UniProt P04839). The test can be described thus: compounds shifting NOX2 Amplex Red fluorescence – cell-based, HEK293-NOX2, PMA-stimulated, NOX inhibitor project, primary screen (AID 1159). Further: test concentration not given here. As to conditions: 45 min, higher = more signal, called active from +8 up or from −8 down.
Test [9] has as its target NADPH oxidase 4 (Homo sapiens) (UniProt Q9NPH5). As to the kind of experiment: compounds shifting NOX4 Amplex Red fluorescence – cell-based, HEK293-NOX4, tetracycline-induced, NOX inhibitor project, primary screen (AID 1160). The conditions noted are these: HEK293-NOX4, Amplex Red H2O2 fluorescence, 45 min; higher = more signal, called active from +8 up or from −8 down.
The target of test [10] is NADPH oxidase 5 (Homo sapiens) (UniProt Q96PH1). As to the kind of experiment: compounds shifting NOX5 Amplex Red fluorescence – cell-based, HEK293-NOX5, NOX inhibitor project, primary screen (AID 1161). As to conditions: HEK293-NOX5, ionomycin, 45 min, higher = more signal.
Sequence of NADPH oxidase 5 (Homo sapiens) (Q96PH1 whole entry, looked up): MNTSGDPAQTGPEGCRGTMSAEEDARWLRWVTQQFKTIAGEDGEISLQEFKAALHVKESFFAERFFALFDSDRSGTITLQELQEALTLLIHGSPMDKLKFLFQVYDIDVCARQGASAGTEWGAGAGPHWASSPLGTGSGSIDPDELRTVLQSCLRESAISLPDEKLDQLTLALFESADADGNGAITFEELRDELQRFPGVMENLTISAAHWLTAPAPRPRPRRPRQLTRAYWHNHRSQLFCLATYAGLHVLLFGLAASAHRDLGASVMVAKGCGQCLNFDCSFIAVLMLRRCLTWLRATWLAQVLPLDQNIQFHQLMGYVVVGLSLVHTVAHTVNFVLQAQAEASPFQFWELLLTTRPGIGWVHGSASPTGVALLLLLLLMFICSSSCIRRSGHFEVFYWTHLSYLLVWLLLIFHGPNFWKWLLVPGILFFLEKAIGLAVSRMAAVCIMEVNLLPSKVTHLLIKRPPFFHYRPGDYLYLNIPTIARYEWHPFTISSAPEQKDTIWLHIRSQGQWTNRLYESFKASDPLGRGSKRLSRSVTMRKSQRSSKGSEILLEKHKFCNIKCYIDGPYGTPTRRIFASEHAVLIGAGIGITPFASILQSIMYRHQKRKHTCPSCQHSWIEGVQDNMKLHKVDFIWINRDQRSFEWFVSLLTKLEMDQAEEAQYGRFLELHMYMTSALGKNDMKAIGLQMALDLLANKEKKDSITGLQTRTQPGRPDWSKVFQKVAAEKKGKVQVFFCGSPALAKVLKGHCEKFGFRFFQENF

Sequence of NADPH oxidase 4 (Homo sapiens) (Q9NPH5 whole entry, looked up): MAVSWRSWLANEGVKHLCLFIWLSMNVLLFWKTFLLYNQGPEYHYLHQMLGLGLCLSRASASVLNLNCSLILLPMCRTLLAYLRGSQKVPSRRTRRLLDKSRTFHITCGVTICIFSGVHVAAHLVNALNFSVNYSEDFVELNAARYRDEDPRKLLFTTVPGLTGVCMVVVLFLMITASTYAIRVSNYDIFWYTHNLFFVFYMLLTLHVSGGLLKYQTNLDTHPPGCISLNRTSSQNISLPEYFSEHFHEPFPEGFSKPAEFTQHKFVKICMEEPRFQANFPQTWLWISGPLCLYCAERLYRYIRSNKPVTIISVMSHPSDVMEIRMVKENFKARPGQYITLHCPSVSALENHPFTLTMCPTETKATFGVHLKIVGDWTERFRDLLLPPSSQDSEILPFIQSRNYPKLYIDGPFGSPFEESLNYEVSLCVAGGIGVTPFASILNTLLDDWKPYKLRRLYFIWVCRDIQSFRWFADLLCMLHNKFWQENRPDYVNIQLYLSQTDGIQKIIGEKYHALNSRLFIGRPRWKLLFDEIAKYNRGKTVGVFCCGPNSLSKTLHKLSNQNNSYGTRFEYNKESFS
Sequence of NADPH oxidase 2 (Homo sapiens) (P04839 whole entry, looked up): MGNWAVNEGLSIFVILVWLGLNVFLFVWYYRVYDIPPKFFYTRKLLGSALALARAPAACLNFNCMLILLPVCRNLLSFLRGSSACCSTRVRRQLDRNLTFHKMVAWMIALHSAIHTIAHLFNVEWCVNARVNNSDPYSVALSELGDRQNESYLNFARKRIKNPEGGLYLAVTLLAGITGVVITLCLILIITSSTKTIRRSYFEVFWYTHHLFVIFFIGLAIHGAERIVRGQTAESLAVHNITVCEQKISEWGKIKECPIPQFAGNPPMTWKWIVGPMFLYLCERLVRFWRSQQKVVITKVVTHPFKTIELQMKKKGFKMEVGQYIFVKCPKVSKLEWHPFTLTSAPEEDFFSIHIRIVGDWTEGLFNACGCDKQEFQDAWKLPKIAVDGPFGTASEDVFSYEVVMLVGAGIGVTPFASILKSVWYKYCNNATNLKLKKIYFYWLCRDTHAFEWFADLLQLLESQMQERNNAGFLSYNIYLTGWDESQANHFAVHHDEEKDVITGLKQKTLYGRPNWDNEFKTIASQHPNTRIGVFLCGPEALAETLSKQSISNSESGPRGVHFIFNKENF

For `CCCCCCCCCCC(O)C1C=CC2C(=O)N(c3ccccc3)C(=O)C2N1Nc1ccccc1F` (stereo not given), the z-score in test [1] was -1.43 (inactive); in test [3], 2.64 (inactive); in test [4], 1.45 (inactive); in test [5], -0.518 (inactive); in test [6] it was 1.91 (inactive); in test [7] it was -0.827. Moreover, the z-score is -0.534 (inactive) in test [8], 0.101 (inactive) in test [9] and -1.24 in test [10]. This compound also had a composite z-score in test [2] of 0.145.
As for `COCCOC(=O)N1C(=O)[C@@]2(c3ccccc31)[C@H](c1ccccc1OCCO)N1[C@H](c3ccccc3)[C@H](c3ccccc3)OC(=O)[C@H]1[C@@H]2C(=O)N1CCCCCCC1`, the z-score in test [1] was -0.553 (inactive); in [3], 1.26 (inactive); in test [4], 0.612 (inactive); in [5], 0.0224 (inactive); in [6], 0.557 (inactive); in [7] it was -0.37. Also, the z-score is 0.168 (inactive) in [8], -1.29 (inactive) in test [9] and 0.481 in test [10]. For the same compound, the composite z-score in test [2] is 3.11.
Regarding `Cc1ccccc1C(O)C1C=CC2C(=O)NC(=O)C2N1Nc1ccc(Cl)cc1Cl` (stereo not given), the z-score in test [1] was -1.87 (inactive); in test [3], 1.81 (inactive); in [4], 1.35 (inactive); in test [5] it was -1.11 (inactive); in test [6], 0.975 (inactive); in [7] it was -0.649. For the same compound, the z-score in test [8] was -0.254 (inactive); in test [9], -4.79 (inactive); in [10], -2.02. Besides, the composite z-score in test [2] worked out at 0.219.
On to `COc1ccc(C(O)C2C=CC3C(=O)N(c4ccccc4)C(=O)C3N2Nc2ccccc2)cc1` (stereo not given), for which the z-score is -1.04 (inactive) in test [1]; 10.9 (active) in test [3]; 2.15 (inactive) in test [4]; 0.332 (inactive) in [5]; 1.27 (inactive) in test [6]; -1.44 in test [7]. In addition, the z-score in test [8] is -2.06 (inactive); in test [9] it was -3.23 (inactive); in test [10], -2.84. Besides, in test [2], the composite z-score was 0.411.
Turning to `CC(C)OC(=O)CC(=O)CC(O)c1ccc([N+](=O)[O-])cc1` (stereo not given), the z-score in test [1] is -0.314 (inactive); in test [3], 1.92 (inactive); in [4], 0.586 (inactive); in test [5], 0.0451 (inactive); in test [6] it was 0.438 (inactive); in [7], -0.243. Moreover, the z-score in test [8] was 0.0696 (inactive); in test [9], 0.66 (inactive); in test [10], 0.39. This compound gave a composite z-score in test [2] of 0.0509.
Turning to `CCCCCCCCCCC(O)C1C=CC2C(=O)N(C)C(=O)C2N1Nc1cc(OC)c(OC)c(OC)c1` (stereo not given), the z-score in test [1] was -1.99 (inactive); in test [3], 13.6 (active); in test [4], 3.42 (inactive); in test [5], 0.214 (inactive); in [6], 2.15 (inactive); in test [7], -0.635. Besides, the z-score in test [8] was -2.1 (inactive); in [9], -4.98 (inactive); in test [10], -0.944. The compound also showed a composite z-score in test [2] of 0.166.
For `COCCCNC(=O)[C@@]1(c2ccc([N+](=O)[O-])cc2)CC(=O)N(C(C)C)[C@@H]1c1ccc(CO)cc1`, the z-score in test [1] is 0.569 (inactive); in [3] it was 0.481 (inactive); in test [4] it was -0.135 (inactive); in test [5], -0.288 (inactive); in [6], -0.0629 (inactive); in [7], 0.361. The z-score was -0.635 (inactive) in [8], 0.726 (inactive) in test [9] and -0.0684 in [10]. Further, in [2], the composite z-score is 0.125.
On to `C=CCC(OC(C)=O)[C@@H]1[C@@H](N(Cc2cccc3ccccc23)C(=O)c2cccc3ccccc23)c2cc(OCCCO)ccc2N1C(=O)c1ccc2ccccc2c1` (stereo not given in full), for which the z-score was 0.0047 (inactive) in [1]; 0.529 (inactive) in [3]; -0.128 (inactive) in test [4]; 1.41 (inactive) in test [5]; 0.0897 (inactive) in test [6]; 0.914 in [7]. Moreover, the z-score is -2.77 (inactive) in test [8], -1.09 (inactive) in test [9] and -2.66 in test [10]. The composite z-score in test [2] is -0.333.
In the case of `CC(C)c1ccc(NN2C(C(O)Cc3ccccc3)C=CC3C(=O)N(c4ccccc4)C(=O)C32)cc1` (stereo not given), the z-score in test [1] was -1.76 (inactive); in test [3], 1.93 (inactive); in [4] it was 1.31 (inactive); in test [5], 0.127 (inactive); in test [6], 1.05 (inactive); in test [7] it was -1.27. In addition, the z-score in test [8] is -0.343 (inactive); in test [9] it was -3.62 (inactive); in test [10], -2.69. In test [2], this compound came in with a composite z-score of 0.181.
For the compound `O=C1OCCC/C=C\[C@H]2OC34C=CCN(c5ccc6ccccc6c5)C(=O)[C@H]3N(CCCO)C(=O)[C@@H]4C12` (stereo not given in full), the z-score in [1] is -0.52 (inactive); in test [3], 3.21 (inactive); in test [4] it was 0.571 (inactive); in test [5], -0.276 (inactive); in test [6], 0.187 (inactive); in test [7], 0.688. Further, the z-score in [8] is 2.08 (inactive); in test [9] it was 1.14 (inactive); in test [10], 2.53. Besides, in test [2], the composite z-score is -0.366.
Take `Cc1ccc(S[C@]2(C(=O)NC(C)C)CC(=O)N(C(C)C)[C@@H]2c2ccc(CO)cc2I)cc1`: the z-score was -0.745 (inactive) in test [1]; 4.77 (inactive) in test [3]; 0.342 (inactive) in test [4]; 0.59 (inactive) in [5]; 0.397 (inactive) in test [6]; 0.293 in [7]. In addition, the z-score is 1.8 (inactive) in test [8], -1.53 (inactive) in test [9] and -0.227 in test [10]. For the same compound, the composite z-score in [2] is 0.207.
Turning to `CC(C)C[C@@H]1NC(=O)CNC(=O)[C@@]23C(=O)N[C@@H](Cc4ccccc4)C2[C@H](C)[C@@]2(C)O[C@H]2C3/C=C/C/C=C\CNC1=O` (stereo not given in full), the z-score in test [1] was -0.455 (inactive); in test [3] it was 0.349 (inactive); in test [4] it was -0.262 (inactive); in test [5], 0.183 (inactive); in [6] it was -0.16 (inactive); in test [7], -0.0425. Further, the z-score in [8] was 0.217 (inactive); in test [9], 1.1 (inactive); in test [10], 0.149. For the same compound, the composite z-score in [2] is -0.0265.
Take `CN1C(=O)[C@@H]2[C@@H](CC(COc3ccccc3)=C([C@H](O)CCc3ccccc3)[C@@H]2CO)C1=O`: the z-score in test [1] is 2.03 (inactive); in test [3] it was 29.5 (active); in test [4], 21.6 (active); in test [5], -0.0433 (inactive); in test [6], 1.43 (inactive); in [7], 0.867. Moreover, the z-score in test [8] is -0.561 (inactive); in test [9], 0.867 (inactive); in test [10] it was 0.199. Also, the composite z-score in [2] was -0.328.
